According to the supplement of paper PMC10849652:
Of roughly 8,800 targets only a part is listed; those with a hit were picked by preference. About 0.5% of all pairs of compound and target were hits. Values without a mark were called inactive.

Key:
Test in all cases: log2 fold change, soluble protein after heating vs DMSO (PISA); higher = thermal stabilisation; K562 lysate, 10 uM; active = over 0.2 and 3.5 SD of the protein, either way, in both replicates (recomputed)
lapatinib = compound: CS(=O)(=O)CCNCc1ccc(-c2ccc3ncnc(Nc4ccc(OCc5cccc(F)c5)c(Cl)c4)c3c2)o1 [lapatinib]
How it was run: (§1)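 To prepare the extract, K562 pellets were dounce-homogenised in PBS pH 7.4 with 1 mM MgCl2, giving crude material at 1 mg/mL protein. This was treated with 10 μM compound for 30 min, then heated in aliquots for 3 min over 48°C-58°C before pooling and addition of NP-40 to 0.5% at 4°C. Centrifugation at 21,000xg for 90 min left soluble protein in the supernatant, which TMTpro 16plex LC-MS/MS quantified with equalised channel sums. Results are log-two fold changes in thermal stability compared with solvent controls, from duplicates.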

pictilisib = compound: CS(=O)(=O)N1CCN(Cc2cc3nc(-c4cccc5[nH]ncc45)nc(N4CCOCC4)c3s2)CC1 [pictilisib]
How it was run: as §1

crizotinib = compound: C[C@@H](Oc1cc(-c2cnn(C3CCNCC3)c2)cnc1N)c1c(Cl)ccc(F)c1Cl [crizotinib]
How it was run: as §1

[1] = compound: C[C@H](C1=CC=C(C=C1)C(=O)NC2=C3C=CNC3=NC=C2)N
How it was run: as §1

duvelisib = compound: C[C@H](Nc1ncnc2nc[nH]c12)c1cc2cccc(Cl)c2c(=O)n1-c1ccccc1 [duvelisib]
How it was run: as §1

gandotinib = compound: Cc1cc(Nc2cc(CN3CCOCC3)c3nc(C)c(Cc4ccc(Cl)cc4F)n3n2)n[nH]1 [gandotinib]
How it was run: as §1

tozasertib = compound: Cc1cc(Nc2cc(N3CCN(C)CC3)nc(Sc3ccc(NC(=O)C4CC4)cc3)n2)n[nH]1 [tozasertib]
How it was run: as §1

doramapimod = compound: Cc1ccc(-n2nc(C(C)(C)C)cc2NC(=O)Nc2ccc(OCCN3CCOCC3)c3ccccc23)cc1 [doramapimod]
How it was run: as §1

bafetinib = compound: Cc1ccc(NC(=O)c2ccc(CN3CC[C@H](N(C)C)C3)c(C(F)(F)F)c2)cc1Nc1nccc(-c2cncnc2)n1 [bafetinib]
How it was run: as §1

[2] = compound: Cc1cccc(CC(=O)N2CCc3c2ccc(-c2cn(C)c4ncnc(N)c24)c3F)n1
How it was run: as §1

nilotinib = compound: Cc1cn(-c2cc(NC(=O)c3ccc(C)c(Nc4nccc(-c5cccnc5)n4)c3)cc(C(F)(F)F)c2)cn1 [nilotinib]
How it was run: as §1

[3] = compound: Cc1nc(Nc2n[nH]c3c2CN(C(=O)N[C@H](CN(C)C)c2ccccc2)C3(C)C)c2sccc2n1
How it was run: as §1

dasatinib = compound: Cc1nc(Nc2ncc(C(=O)Nc3c(C)cccc3Cl)s2)cc(N2CCN(CCO)CC2)n1 [dasatinib]
How it was run: as §1

[4] = compound: Cc1ncc(-c2ccnc(Nc3ccc(S(C)(=O)=O)cc3)n2)n1C(C)C
How it was run: as §1

[5] = compound: Cn1cc(-c2ccc3c(c2)CCN3C(=O)Cc2cccc(C(F)(F)F)c2)c2c(N)ncnc21
How it was run: as §1

quisinostat = compound: Cn1cc(CNCC2CCN(c3ncc(C(=O)NO)cn3)CC2)c2ccccc21 [quisinostat]
How it was run: as §1

tipifarnib = compound: Cn1cncc1[C@@](N)(c1ccc(Cl)cc1)c1ccc2c(c1)c(-c1cccc(Cl)c1)cc(=O)n2C [tipifarnib]
How it was run: as §1

[6] = compound: NC(=O)Nc1cc(-c2cccc(F)c2)sc1C(=O)N[C@H]1CCCNC1
How it was run: as §1

[7] = compound: NC(=O)c1cnc(N[C@@H]2CCCC[C@@H]2N)nc1Nc1cccc(-n2nccn2)c1
How it was run: as §1

[8] = compound: NC1(c2ccc(-c3nc4ccn5c(=O)[nH]nc5c4cc3-c3ccccc3)cc2)CCC1
How it was run: as §1

UniProt Q96DM3, sequence (Q96DM3 whole entry, looked up): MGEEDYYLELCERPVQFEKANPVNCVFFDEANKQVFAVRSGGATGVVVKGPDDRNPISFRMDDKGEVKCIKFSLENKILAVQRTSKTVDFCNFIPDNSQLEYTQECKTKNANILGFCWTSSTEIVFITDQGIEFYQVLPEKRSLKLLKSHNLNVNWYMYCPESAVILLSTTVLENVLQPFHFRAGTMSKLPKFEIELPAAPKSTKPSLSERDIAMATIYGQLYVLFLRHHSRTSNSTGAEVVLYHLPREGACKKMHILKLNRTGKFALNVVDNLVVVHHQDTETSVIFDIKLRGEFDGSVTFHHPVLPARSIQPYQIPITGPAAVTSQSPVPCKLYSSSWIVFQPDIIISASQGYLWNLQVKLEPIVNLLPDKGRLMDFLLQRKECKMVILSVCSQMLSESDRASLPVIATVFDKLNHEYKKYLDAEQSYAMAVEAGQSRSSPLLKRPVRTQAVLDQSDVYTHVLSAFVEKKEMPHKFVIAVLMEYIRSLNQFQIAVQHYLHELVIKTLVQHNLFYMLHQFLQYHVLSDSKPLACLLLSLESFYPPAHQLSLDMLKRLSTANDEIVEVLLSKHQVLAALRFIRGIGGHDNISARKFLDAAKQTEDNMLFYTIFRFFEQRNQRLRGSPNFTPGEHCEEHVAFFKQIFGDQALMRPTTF
UniProt P23443, sequence (P23443 whole entry, looked up): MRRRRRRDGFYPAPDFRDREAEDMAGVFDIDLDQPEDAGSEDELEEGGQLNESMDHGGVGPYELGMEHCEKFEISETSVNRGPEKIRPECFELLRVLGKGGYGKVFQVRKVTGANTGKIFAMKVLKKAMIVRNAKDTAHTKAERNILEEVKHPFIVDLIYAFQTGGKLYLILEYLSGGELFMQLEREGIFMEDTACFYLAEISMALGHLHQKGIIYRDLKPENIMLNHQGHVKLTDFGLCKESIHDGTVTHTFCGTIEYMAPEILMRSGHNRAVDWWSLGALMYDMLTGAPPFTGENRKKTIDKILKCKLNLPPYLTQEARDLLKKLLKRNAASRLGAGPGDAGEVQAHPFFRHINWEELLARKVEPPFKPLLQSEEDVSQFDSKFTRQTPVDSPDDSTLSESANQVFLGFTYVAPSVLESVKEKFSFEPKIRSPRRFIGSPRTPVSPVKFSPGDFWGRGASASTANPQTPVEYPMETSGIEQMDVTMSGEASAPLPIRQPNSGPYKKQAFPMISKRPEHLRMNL
UniProt Q05823, sequence (Q05823 whole entry, looked up): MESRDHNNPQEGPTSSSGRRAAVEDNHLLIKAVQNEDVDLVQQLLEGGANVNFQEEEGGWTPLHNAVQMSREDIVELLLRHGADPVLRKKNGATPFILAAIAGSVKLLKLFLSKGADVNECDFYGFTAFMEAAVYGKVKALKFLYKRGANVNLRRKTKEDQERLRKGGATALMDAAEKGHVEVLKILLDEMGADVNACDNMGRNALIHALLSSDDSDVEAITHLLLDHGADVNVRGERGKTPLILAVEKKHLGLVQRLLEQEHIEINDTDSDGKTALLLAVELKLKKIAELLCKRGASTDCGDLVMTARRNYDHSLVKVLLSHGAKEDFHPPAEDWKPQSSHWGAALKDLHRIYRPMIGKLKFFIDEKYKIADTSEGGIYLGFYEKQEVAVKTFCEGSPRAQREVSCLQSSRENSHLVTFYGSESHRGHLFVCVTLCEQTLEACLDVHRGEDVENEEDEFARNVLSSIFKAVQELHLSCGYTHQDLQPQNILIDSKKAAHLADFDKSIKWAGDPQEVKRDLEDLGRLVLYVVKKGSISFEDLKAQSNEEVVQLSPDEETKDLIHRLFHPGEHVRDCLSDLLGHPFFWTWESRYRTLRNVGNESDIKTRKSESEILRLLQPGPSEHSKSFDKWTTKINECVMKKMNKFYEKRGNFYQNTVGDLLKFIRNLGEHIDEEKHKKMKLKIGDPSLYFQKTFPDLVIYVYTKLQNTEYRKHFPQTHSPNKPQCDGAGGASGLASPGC
UniProt P04049, sequence (P04049 whole entry, looked up): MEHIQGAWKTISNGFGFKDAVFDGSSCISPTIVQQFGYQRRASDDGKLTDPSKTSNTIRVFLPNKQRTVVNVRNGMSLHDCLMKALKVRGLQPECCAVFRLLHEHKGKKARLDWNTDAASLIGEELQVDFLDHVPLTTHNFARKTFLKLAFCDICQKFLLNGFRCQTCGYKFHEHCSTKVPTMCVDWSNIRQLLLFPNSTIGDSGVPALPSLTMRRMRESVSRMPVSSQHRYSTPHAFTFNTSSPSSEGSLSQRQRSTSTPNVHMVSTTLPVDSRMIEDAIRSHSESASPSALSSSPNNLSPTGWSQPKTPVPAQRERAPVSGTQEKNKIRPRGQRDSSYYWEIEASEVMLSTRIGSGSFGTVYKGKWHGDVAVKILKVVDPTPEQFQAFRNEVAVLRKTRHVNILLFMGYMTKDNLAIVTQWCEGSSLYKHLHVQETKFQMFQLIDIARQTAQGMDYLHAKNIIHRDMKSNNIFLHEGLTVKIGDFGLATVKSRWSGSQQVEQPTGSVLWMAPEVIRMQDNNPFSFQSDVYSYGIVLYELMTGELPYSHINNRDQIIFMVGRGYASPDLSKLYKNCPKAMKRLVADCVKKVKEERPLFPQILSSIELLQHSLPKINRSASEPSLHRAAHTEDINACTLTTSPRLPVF
UniProt Q16576, sequence (Q16576 whole entry, looked up): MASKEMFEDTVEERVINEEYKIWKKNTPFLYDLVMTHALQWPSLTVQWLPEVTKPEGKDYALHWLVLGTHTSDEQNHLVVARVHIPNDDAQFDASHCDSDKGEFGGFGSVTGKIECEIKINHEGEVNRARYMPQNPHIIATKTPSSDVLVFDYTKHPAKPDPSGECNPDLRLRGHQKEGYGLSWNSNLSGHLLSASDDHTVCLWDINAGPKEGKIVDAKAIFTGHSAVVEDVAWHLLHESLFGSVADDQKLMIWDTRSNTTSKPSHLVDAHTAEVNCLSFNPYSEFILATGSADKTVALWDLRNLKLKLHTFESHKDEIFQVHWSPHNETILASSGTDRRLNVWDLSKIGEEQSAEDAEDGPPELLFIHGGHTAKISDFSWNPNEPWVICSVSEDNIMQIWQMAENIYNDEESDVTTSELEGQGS
UniProt Q9BTD8, sequence (Q9BTD8 whole entry, looked up): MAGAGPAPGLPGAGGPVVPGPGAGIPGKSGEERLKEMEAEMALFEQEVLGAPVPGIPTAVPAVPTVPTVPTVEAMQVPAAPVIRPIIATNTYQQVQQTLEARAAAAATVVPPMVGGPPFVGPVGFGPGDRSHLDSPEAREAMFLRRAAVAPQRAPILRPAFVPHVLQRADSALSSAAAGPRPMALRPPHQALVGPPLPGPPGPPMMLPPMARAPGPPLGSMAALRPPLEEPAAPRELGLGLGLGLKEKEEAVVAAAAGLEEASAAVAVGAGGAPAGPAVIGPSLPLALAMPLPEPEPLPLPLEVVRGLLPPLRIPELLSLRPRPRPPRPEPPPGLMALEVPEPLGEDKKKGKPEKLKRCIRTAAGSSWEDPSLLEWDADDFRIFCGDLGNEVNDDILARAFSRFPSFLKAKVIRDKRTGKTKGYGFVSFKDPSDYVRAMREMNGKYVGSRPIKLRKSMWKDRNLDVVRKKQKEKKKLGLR
UniProt Q15418, sequence (Q15418 whole entry, looked up): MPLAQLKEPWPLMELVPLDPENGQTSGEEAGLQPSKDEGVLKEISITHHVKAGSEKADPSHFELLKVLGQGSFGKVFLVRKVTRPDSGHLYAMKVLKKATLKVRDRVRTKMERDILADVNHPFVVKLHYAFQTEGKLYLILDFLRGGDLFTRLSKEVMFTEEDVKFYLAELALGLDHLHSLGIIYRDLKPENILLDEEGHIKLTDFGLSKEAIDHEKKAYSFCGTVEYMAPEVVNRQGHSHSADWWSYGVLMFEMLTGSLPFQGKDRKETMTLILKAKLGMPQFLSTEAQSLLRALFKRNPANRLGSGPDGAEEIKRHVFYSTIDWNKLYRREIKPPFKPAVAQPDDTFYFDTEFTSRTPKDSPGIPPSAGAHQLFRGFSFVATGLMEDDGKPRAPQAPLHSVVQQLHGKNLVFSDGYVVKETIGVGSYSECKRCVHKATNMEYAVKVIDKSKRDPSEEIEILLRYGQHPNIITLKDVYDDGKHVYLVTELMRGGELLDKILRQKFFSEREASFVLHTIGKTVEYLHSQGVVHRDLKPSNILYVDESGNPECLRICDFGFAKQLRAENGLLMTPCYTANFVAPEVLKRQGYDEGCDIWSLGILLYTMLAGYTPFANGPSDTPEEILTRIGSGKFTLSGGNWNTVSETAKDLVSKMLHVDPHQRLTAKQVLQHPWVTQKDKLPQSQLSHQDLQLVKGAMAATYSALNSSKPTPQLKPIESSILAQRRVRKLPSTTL
UniProt Q04864, sequence (Q04864 whole entry, looked up): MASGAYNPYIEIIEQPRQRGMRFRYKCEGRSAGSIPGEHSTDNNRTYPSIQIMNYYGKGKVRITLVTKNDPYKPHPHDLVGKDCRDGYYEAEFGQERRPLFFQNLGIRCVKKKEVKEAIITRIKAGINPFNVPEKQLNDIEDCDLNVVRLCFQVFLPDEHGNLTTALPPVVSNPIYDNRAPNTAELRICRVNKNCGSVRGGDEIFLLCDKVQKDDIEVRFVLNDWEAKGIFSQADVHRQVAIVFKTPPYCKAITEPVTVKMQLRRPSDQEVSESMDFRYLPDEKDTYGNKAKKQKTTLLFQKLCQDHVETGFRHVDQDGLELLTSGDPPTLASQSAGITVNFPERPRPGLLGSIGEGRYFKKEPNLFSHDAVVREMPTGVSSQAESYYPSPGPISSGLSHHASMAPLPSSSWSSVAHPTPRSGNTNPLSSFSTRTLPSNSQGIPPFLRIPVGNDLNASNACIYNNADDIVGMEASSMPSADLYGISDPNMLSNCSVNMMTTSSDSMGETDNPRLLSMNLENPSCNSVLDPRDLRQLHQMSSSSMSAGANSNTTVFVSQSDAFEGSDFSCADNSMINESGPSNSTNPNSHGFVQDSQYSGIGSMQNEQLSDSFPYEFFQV
UniProt Q00765, sequence (Q00765 whole entry, looked up): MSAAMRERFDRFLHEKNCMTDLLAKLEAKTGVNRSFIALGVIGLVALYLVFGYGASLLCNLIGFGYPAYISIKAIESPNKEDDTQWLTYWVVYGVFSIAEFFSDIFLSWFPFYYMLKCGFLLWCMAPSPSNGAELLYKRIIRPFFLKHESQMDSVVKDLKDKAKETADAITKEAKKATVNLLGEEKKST

Row | Target | log2 fold change (lapatinib) | log2 fold change (pictilisib) | log2 fold change (crizotinib) | log2 fold change [1] | log2 fold change (duvelisib) | log2 fold change (gandotinib) | log2 fold change (tozasertib) | log2 fold change (doramapimod) | log2 fold change (bafetinib) | log2 fold change [2] | log2 fold change (nilotinib) | log2 fold change [3] | log2 fold change (dasatinib) | log2 fold change [4] | log2 fold change [5] | log2 fold change (quisinostat) | log2 fold change (tipifarnib) | log2 fold change [6] | log2 fold change [7] | log2 fold change [8]
1 | RPS6KA1 (UniProt Q15418) | -0.067 | 0.08 | -0.043 | 0.007 | 0.008 | 0.05 | 0.165 | -0.039 | -0.135 | -0.172 | -0.037 | 0.204 | -0.113 | 0.078 | 0.031 | -0.045 | 0.002 | 0.256 | 0.093 | -0.028
2 | RFC2 (UniProt P35250) | -0.004 | 0.015 | -0.046 | -0.025 | 0.025 | -0.007 | 0.005 | 0.042 | -0.074 | 0.041 | 0.005 | -0.018 | -0.027 | -0.012 | 0.062 | -0.04 | -0.014 | 0.036 | 0.014 | -0.05
3 | RBBP7 isoform 2 (UniProt Q16576) | 0.002 | 0.027 | 0.008 | -0.213 | 0.025 | 0.019 | 0.017 | 0.035 | 0.018 | -0.011 | 0.013 | -0.019 | -0.005 | -0.035 | 0.016 | -0.051 | 0.047 | 0.01 | -0.025 | 0.035
4 | REEP5 (UniProt Q00765) | -0.001 | -0.026 | 0.024 | -0.11 | 0.01 | 0.061 | -0.052 | -0.03 | -0.027 | 0.055 | 0.107 | -0.011 | 0.056 | 0.003 | -0.012 | 0.005 | 0.026 | -0.024 | 0 | -0.023
5 | RPS4X (UniProt P62701) | -0.006 | 0.009 | -0.024 | 0.209 | 0.012 | -0.038 | -0.018 | -0.01 | -0.008 | -0.04 | 0.01 | -0.023 | 0.025 | -0.002 | -0.003 | 0.016 | 0.01 | -0.001 | -0.034 | 0.008
6 | RALGAPA1 isoform 6 (UniProt Q6GYQ0) | -0.075 | -0.157 | 0.036 | -0.28 (active) | 0.074 | 0.257 | -0.006 | 0.062 | -0.026 | 0.321 | -0.05 | -0.044 | -0.018 | -0.066 | 0.071 | -0.15 | 0.019 | 0.039 | 0.052 | -0.08
7 | RMC1 (UniProt Q96DM3) | -0.036 | -0.011 | -0.013 | -0.029 | 0.024 | -0.051 | -0.056 | 0.012 | -0.062 | 0.035 | 0.027 | 0.005 | 0.008 | -0.002 | 0.003 | -0.02 | -0.057 | 0.035 | -0.007 | 0.036
8 | SERPINI1 (UniProt Q99574) | 0.034 | -0.061 | 0.001 | 0.036 | 0.007 | 0.055 | 0.014 | -0.042 | -0.065 | 0.04 | -0.04 | -0.013 | 0.038 | -0.034 | -0.013 | 0.035 | 0.036 | 0.003 | 0.009 | -0.015
9 | RANBP2 (UniProt P49792) | 0.002 | -0.001 | -0.01 | -0.009 | -0.014 | -0.069 | 0.001 | -0.002 | -0.02 | 0.06 | -0.018 | 0.001 | -0.059 | 0.006 | 0.021 | -0.05 | -0.055 | 0.046 | 0.007 | -0.003
10 | RBM42 (UniProt Q9BTD8) | 0.05 | 0.049 | 0.01 | 0.026 | -0.032 | 0.04 | -0.001 | 0.216 (active) | 0.083 | -0.01 | 0.102 | -0.039 | -0.021 | 0.009 | -0.039 | -0.033 | 0.073 | -0.022 | -0.049 | 0.004
11 | RCOR3 isoform 3 (UniProt Q9P2K3) | 0.016 | 0.023 | 0.011 | 0.014 | -0.029 | -0.024 | 0.009 | -0.048 | -0.035 | 0.004 | -0.016 | -0.028 | -0.052 | 0.038 | 0.01 | 0.022 | 0.011 | 0.03 | 0.029 | 0.014
12 | SASS6 (UniProt Q6UVJ0) | 0.001 | -0.056 | -0.01 | 0.099 | -0.018 | -0.076 | 0.004 | -0.01 | -0.032 | -0.054 | -0.032 | 0.01 | -0.083 | 0.017 | 0.008 | -0.045 | -0.03 | 0.03 | 0.044 | 0.003
13 | RPS6KB1 (UniProt P23443) | 0.009 | 0.075 | 0.16 | -0.104 | 0.001 | 0.051 | 0.022 | -0.05 | 0.006 | 0.177 | -0.034 | 0.077 | -0.003 | 0.001 | 0.003 | -0.049 | -0.008 | 0.035 | -0.014 | 0.405 (active)
14 | RAF1 isoform 2 (UniProt P04049) | 0.077 | 0.014 | -0.047 | 0.046 | -0.014 | -0.118 | 0.025 | 0.025 | -0.004 | -0.016 | 0.054 | -0.005 | 0.169 | -0.094 | -0.022 | -0.06 | -0.036 | 0.063 | -0.021 | -0.008
15 | RNASEL (UniProt Q05823) | -0.034 | -0.076 | -0.04 | -0.011 | 0.007 | -0.068 | -0.014 | -0.007 | -0.018 | -0.013 | -0.034 | 0.035 | -0.014 | -0.013 | 0.02 | -0.06 | -0.016 | 0.042 | 0.026 | -0.064
16 | REL isoform 2 (UniProt Q04864) | 0.014 | 0.005 | -0.025 | 0.32 (active) | 0.001 | 0.074 | 0.052 | 0.023 | -0.04 | -0.072 | 0.009 | -0.032 | -0.015 | -0.041 | 0.056 | -0.005 | 0.014 | 0.005 | -0.009 | -0.017
